{
  "source": "PubChem BioAssay (NCATS)",
  "note": "Results filed as inconclusive are left out. Activity calls are given as the source filed them. The call rests on the fitted dose curve; in most records, active means well fitted curve in the direction sought with a large enough effect; inconclusive means small, poorly fitted or top-dose-only effect, or another doubt; inactive means no such curve, though single readings can be large; an effect the other way counts as inactive or inconclusive. Further: 0% is about no effect.",
  "data": [
    {"target": "Galactokinase (Homo sapiens) (UniProt P51570)", "sequence (P51570 whole entry, looked up)": "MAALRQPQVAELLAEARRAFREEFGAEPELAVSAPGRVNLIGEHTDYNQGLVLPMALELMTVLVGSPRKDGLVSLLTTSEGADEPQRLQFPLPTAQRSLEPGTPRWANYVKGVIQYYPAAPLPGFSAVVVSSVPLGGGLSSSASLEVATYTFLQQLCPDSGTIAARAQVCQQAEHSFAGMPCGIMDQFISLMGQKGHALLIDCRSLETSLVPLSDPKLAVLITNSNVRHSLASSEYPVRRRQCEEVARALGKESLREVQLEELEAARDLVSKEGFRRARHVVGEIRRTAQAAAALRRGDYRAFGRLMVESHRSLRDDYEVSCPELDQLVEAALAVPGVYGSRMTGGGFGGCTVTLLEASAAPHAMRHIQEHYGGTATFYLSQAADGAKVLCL", "test": "qHTS Validation Assay for Inhibitors of Human Galactokinase (GALK) (AID 493189)", "settings": "purified human GALK enzyme activity, qHTS 7-point titration; series mostly up to 57.5 µM; activity change, negative = inhibition: at the top concentration", "procedure,_shortened": "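5 nM GALK / 100 uM galactose / 35 uM ATP, 20 mM HEPES pH8.0, 5 mM MgCl2, 60 mM NaCl, 1 mM DTT, 0.01% BSA (final). RT 1 h; Kinase-Glo Plus luminescence.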", "values": [
      {"smiles": "Fc1ccc(C(OCCCc2cnc[nH]2)c2ccc(F)cc2)cc1", "activity change, negative = inhibition": "2.48% (inactive)"},
      {"smiles": "O=C(O)CC1CCCc2ccccc2C1O", "note": "(stereo unspecified)", "activity change, negative = inhibition": "3.68% (inactive)"},
      {"smiles": "CCCCCC(O)c1cccc(OCc2ccc3ccccc3n2)c1", "note": "(stereo unspecified)", "activity change, negative = inhibition": "-3.69% (inactive)"},
      {"smiles": "Fc1cccc(/C=N/N=C/c2cccc(F)c2)c1", "activity change, negative = inhibition": "-11.2% (inactive)"},
      {"smiles": "C#CCN1C(C)=C(C(=O)OC)C(c2cccc([N+](=O)[O-])c2)C(C(=O)OCC)=C1C", "note": "(stereo unspecified)", "activity change, negative = inhibition": "1.95% (inactive)"},
      {"smiles": "NCCSSCCN", "activity change, negative = inhibition": "-4.36% (inactive)"},
      {"smiles": "CCCCN1CCC(n2c(=O)[nH]c3ccccc32)CC1", "activity change, negative = inhibition": "4.68% (inactive)"},
      {"smiles": "NO", "activity change, negative = inhibition": "1.8% (inactive)"},
      {"smiles": "NCCCCCCCCCCN", "activity change, negative = inhibition": "3.58% (inactive)"},
      {"smiles": "O=C(O)CCCC[C@@H]1CCSS1", "activity change, negative = inhibition": "-4.21% (inactive)"},
      {"smiles": "NC(=O)C(=O)O", "activity change, negative = inhibition": "3.03% (inactive)"},
      {"smiles": "O=c1[nH]c2cc([N+](=O)[O-])c([N+](=O)[O-])cc2[nH]c1=O", "activity change, negative = inhibition": "-3.11% (inactive)"},
      {"smiles": "N=C(N)SCCc1ccc(CCSC(=N)N)cc1", "activity change, negative = inhibition": "-15.7% (inactive)"},
      {"smiles": "CC(=O)N[C@H](C(=O)O)C(C)(C)SN=O", "activity change, negative = inhibition": "-0.961% (inactive)"},
      {"smiles": "CN1C2CCC1CC(OC(=O)C(O)c1ccccc1)C2", "note": "(stereo unspecified)", "activity change, negative = inhibition": "-2.75% (inactive)"},
      {"smiles": "NC[C@@H]1O[C@H](C23CC4CC(CC(C4)C2)C3)Cc2c1ccc(O)c2O", "activity change, negative = inhibition": "-2.08% (inactive)"},
      {"smiles": "CCCCCCCCCCCCCCCC(=O)NCC(COP(=O)([O-])OCC[N+](C)(C)C)OCC", "note": "(stereo unspecified)", "activity change, negative = inhibition": "-3.93% (inactive)"},
      {"smiles": "CN1CCC[C@H]1c1cccnc1", "activity change, negative = inhibition": "-3.2% (inactive)"},
      {"smiles": "N#C/C(=C\\c1ccc(O)c(O)c1)C(=O)NCc1ccccc1", "activity change, negative = inhibition": "0.767% (inactive)"},
      {"smiles": "N#C/C(=C\\c1c[nH]c2ccccc12)C(=O)c1ccc(O)c(O)c1", "activity change, negative = inhibition": "-25.1% (inactive)"},
      {"smiles": "O=C(O)[C@@H]1C[C@H](C(=O)O)N1", "activity change, negative = inhibition": "2.22% (inactive)"}
    ]},
    {"tested_on": "not listed separately", "test": "Validation screen for small molecules that induce DNA re-replication in SW480 colon adenocarcinoma cells (AID 504364)", "settings": "DNA re-replication phenotype (high-content imaging); series mostly up to 46.1 µM; activity (re-replication induction): at the top concentration", "procedure,_shortened": "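Image-based qHTS: compounds were incubated with SW480 cells for 48 hr, nuclei stained with Hoechst, and per-nucleus fluorescence intensity scanned to flag cells with excess DNA content.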", "values": [
      {"smiles": "CC(C)NCC(O)COc1cccc2ccccc12", "note": "(stereo unspecified)", "activity (re-replication induction)": "2.54% (inactive)"},
      {"smiles": "Fc1ccc(C(OCCCc2cnc[nH]2)c2ccc(F)cc2)cc1", "activity (re-replication induction)": "15.3% (inactive)"},
      {"smiles": "O=C(O)CC1CCCc2ccccc2C1O", "note": "(stereo unspecified)", "activity (re-replication induction)": "-9.45% (inactive)"},
      {"smiles": "CCCCCC(O)c1cccc(OCc2ccc3ccccc3n2)c1", "note": "(stereo unspecified)", "activity (re-replication induction)": "6.13% (inactive)"},
      {"smiles": "Fc1cccc(/C=N/N=C/c2cccc(F)c2)c1", "activity (re-replication induction)": "-4.37% (inactive)"},
      {"smiles": "C#CCN1C(C)=C(C(=O)OC)C(c2cccc([N+](=O)[O-])c2)C(C(=O)OCC)=C1C", "note": "(stereo unspecified)", "activity (re-replication induction)": "17.1% (inactive)"},
      {"smiles": "NCCSSCCN", "activity (re-replication induction)": "-0.294% (inactive)"},
      {"smiles": "CCCCN1CCC(n2c(=O)[nH]c3ccccc32)CC1", "activity (re-replication induction)": "-13.6% (inactive)"},
      {"smiles": "NO", "activity (re-replication induction)": "-2.55% (inactive)"},
      {"smiles": "NCCCCCCCCCCN", "activity (re-replication induction)": "-1.92% (inactive)"},
      {"smiles": "O=C(O)CCCC[C@@H]1CCSS1", "activity (re-replication induction)": "-3.49% (inactive)"},
      {"smiles": "NC(=O)C(=O)O", "activity (re-replication induction)": "-7.49% (inactive)"},
      {"smiles": "O=c1[nH]c2cc([N+](=O)[O-])c([N+](=O)[O-])cc2[nH]c1=O", "activity (re-replication induction)": "2.88% (inactive)"},
      {"smiles": "N=C(N)SCCc1ccc(CCSC(=N)N)cc1", "activity (re-replication induction)": "3.05% (inactive)"},
      {"smiles": "CC(=O)N[C@H](C(=O)O)C(C)(C)SN=O", "activity (re-replication induction)": "-7.02% (inactive)"},
      {"smiles": "CN1C2CCC1CC(OC(=O)C(O)c1ccccc1)C2", "note": "(stereo unspecified)", "activity (re-replication induction)": "0.113% (inactive)"},
      {"smiles": "NC[C@@H]1O[C@H](C23CC4CC(CC(C4)C2)C3)Cc2c1ccc(O)c2O", "activity (re-replication induction)": "7.31% (inactive)"},
      {"smiles": "CN1CCC[C@H]1c1cccnc1", "activity (re-replication induction)": "-12% (inactive)"},
      {"smiles": "N#C/C(=C\\c1ccc(O)c(O)c1)C(=O)NCc1ccccc1", "activity (re-replication induction)": "27.2% (inactive)"},
      {"smiles": "O=C(O)[C@@H]1C[C@H](C(=O)O)N1", "activity (re-replication induction)": "-1.43% (inactive)"}
    ]}
  ]
}
